Some of the results follow. Inconclusive results are not listed. Activity calls are given as the source filed them. Calls come from the whole dose curve.

Sequence of Peroxisome proliferator-activated receptor gamma (Homo sapiens) (P37231 whole entry, looked up, the tested form may be a part): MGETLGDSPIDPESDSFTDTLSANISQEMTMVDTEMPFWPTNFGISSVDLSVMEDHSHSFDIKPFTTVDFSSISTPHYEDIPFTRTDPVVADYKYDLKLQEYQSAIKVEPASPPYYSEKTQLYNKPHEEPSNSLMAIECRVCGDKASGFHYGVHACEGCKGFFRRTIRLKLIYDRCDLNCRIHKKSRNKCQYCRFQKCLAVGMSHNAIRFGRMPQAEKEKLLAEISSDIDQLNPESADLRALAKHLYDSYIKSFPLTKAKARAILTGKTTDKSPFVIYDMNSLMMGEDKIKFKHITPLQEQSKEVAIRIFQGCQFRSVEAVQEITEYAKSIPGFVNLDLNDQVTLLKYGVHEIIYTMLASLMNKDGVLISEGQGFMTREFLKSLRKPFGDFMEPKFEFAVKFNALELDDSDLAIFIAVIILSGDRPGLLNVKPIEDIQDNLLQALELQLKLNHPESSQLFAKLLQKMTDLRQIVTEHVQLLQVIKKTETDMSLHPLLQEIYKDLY

This assay concerns the target Peroxisome proliferator-activated receptor gamma (Homo sapiens) (UniProt P37231). The experiment in a line: PPAR gamma Selectivity Assay For Inhibitors of the Interaction of Thyroid Hormone Receptor and Steroid Receptor Coregulator 2. The conditions noted are these: PPARg LBD / Texas Red DRIP-2 peptide, fluorescence polarization, 3 h. From the text: NIH Molecular Libraries Probe Production Network [MLPCN] NIH Chemical Genomics Center [NCGC] MLPCN Grant: DK058080 Assay Provider: R. Kip Guy, St. Jude Children's Research Hospital NCGC Assay Overview: Thyroid receptor (TR) regulates many homeostatic processes including basal metabolism, cardiovascular function, body weight, and lipid trafficking. TR modulators are potential therapeutics for obesity and hyperlipidemias but current thyroid analogs have undesirable side effects, particularly cardiac stimulation. This secondary assay characterized compounds identified in the qHTS for Inhibitors of the Interaction of Thyroid Hormone Receptor and Steroid Receptor Coregulator 2 (PubChem AID 1485) for selectivity against PPAR gamma. […] Small molecule inhibitors that block the interaction of PPAR and DRIP-2 are detected by a decrease in fluorescence polarization. […]
NCGC Assay Protocol Summary: Twenty uL/well 2 uM PPAR gamma and 10 nM Tx-DRIP-2 peptide in protein buffer (20 mM TRIS, pH 7.5, 100 mM NaCl, 0.01% NP-40, 20 uM roziglitazone, and 4% DMSO) was dispensed into black solid 384-well plates (Costar 3710) using a Biomek FX (Beckman Coulter) liquid handling system. […] The plates were read by an Envision (Perkin Elmer) to detect Texas Red polarization of Tx-DRIP-2 (555 nm excitation and 632 nm emission).
A general note: Polarisation of emitted light reports the rotation of a fluorescent probe.
Regarding `O=C(COC(=O)c1cccc([N+](=O)[O-])c1)NC1C2CC3CC(C2)CC1C3` (stereo unspecified), the call was inactive.

The record behind these values is PubChem BioAssay AID2449 (National Center for Advancing Translational Sciences (NCATS), 2010).
